Inconclusive results are not listed. Calls of active or inactive are those of the source. Unless noted, the call rests on the fitted dose curve; in most records, active means well fitted inhibition curve with a large enough effect; inconclusive means small, poorly fitted or top-dose-only effect; inactive means flat fitted curve, though single readings scatter.
Legend:
[1] = AP1 Signaling Pathway (AID 357; active means well fitted curve in either direction with a large enough effect, not every such curve was filed as active;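 further: ME-180 reporter cells stimulated with EGF at its EC50 level; on the % scale 0 is the no-effect control and ±100 the full control effect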)
Outline: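 Modulation of EGF-driven AP-1 transcription was assessed with a beta-lactamase reporter in ME-180 cells. Compound and EC50 EGF were co-incubated 5 hours at 37 °C before 2.5-hour CCF4 loading at room temperature and dual-emission reading.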

[2] = molecular target: Cytochrome P450 1A2 (Homo sapiens) (UniProt P05177); assay: p450-cyp1a2 (AID 410; calls by dose curve; further: potency means the concentration at half of the fitted maximal effect;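 on activity change, negative = inhibition: -100% = full effect of reference inhibitor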)
Outline: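 Read-out is luminescence from luciferin produced by CYP1A2 demethylation of Luciferin-ME (100uM, at Km). Detection reagent stopped the 60 min NADPH-dependent reaction; signals were normalized to 57 uM furafylline.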

[3] = Stat Signaling Pathway (AID 446; active means well fitted curve in either direction with a large enough effect, not every such curve was filed as active;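 further: ME-180 cervical cancer cells given 40 pM IL-6 alongside compound; SIE-controlled beta-lactamase reporter measured as 460/530 nm FRET emission ratio; on the % scale 0 is the no-effect control and ±100 the full control effect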)
Outline: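 Emission at 460 and 530 nm (excitation 405 nm) reports SIE-controlled beta-lactamase in ME-180 cells. Cells received compound with 40 pM IL-6 for 5 hrs at 37 C; data scaled between 300 pM IL-6 and 125 nM JAK-inhibitor controls.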

[4] = molecular target: Glucocorticoid receptor (Homo sapiens) (UniProt P04150); assay: GR-GFP Redistribution (AID 450;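 active means compounds whose dose series gives a full or clear partial fitted curve of increased nuclear translocation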; further: potency means the concentration at half of the fitted maximal effect); conditions: U2OS GR-GFP nuclear translocation, laser cytometry, 2 h
[5] = molecular target: Glucocorticoid receptor (Homo sapiens) (UniProt P04150); assay: GR-EFC Redistribution (AID 451; calls by dose curve; further: potency means the concentration at half of the fitted maximal effect); conditions: CHO-K1 GR-EFC translocation, beta-gal luminescence, 2 h
Outline: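 CHO-K1 cells expressing nuclear EA and GR-ED fragments of b-gal; compounds titrated up to 46 uM final, 2 h at 37 C. GR nuclear translocation read as complemented b-gal luminescence after 1 h RT detection.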

[6] = molecular target: Mitogen-activated protein kinase 10 (Mus musculus) (UniProt Q61831); assay: JNK3 AlphaScreen Assay (AID 530; active means well fitted curve in either direction with a large enough effect, not every such curve was filed as active;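 further: kinase came from lysate of stimulated human HepG2 cells; signal reports phosphorylation of biotinylated GST-cJun 1-79 at Ser73 with 10 µM ATP; on the % scale 0 is the no-effect control and ±100 the full control effect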)
Outline: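 HepG2 lysate (IL-1b/TNFa pre-activated) + biotin-GST-cJun 1-79 + anti-pSer73 cJun; cpd titration, 15 min RT; ATP 10 uM start; Tris pH 7.6, MgCl2, DTT, vanadate; beads in EDTA buffer; AlphaScreen.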

[7] = molecular target: 3',5'-cyclic-AMP phosphodiesterase 4B (Homo sapiens) (UniProt Q07343); assay: qHTS Assay for Inhibitors of PDE-IV (AID 607; active means well fitted activation curve with a large enough effect in the main read-out, with a control signal flat, not every such curve was filed as active; further: % of control where 0% means no effect)
Outline: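 The readout is membrane depolarisation from a cAMP-sensing CNG channel, detected with a potential dye at ex 535/em 590. Cells were HEK293-derived (endogenous PDE-IV) at 1000 cells/well, titrated up to 22.9 uM final.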

[8] = qHTS Assay for Lipid Storage Modulators (AID 1519; calls by dose curve); conditions: Drosophila S3 cells, BODIPY lipid droplet/cell ratio, laser cytometry, cells loaded with oleic acid; for activity change, negative = inhibition: at 25.7 µM (top of the series)
Outline: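 Cells seeded at 5,000 per well were treated with compounds over a concentration series and loaded with oleic acid (400 uM, as added). Lipid droplet fluorescence (488 nm excitation, 500-530 nm channel) was read by laser-scanning cytometry and normalized to 20 uM Triacsin C.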

[9] = molecular target: Ubiquitin carboxyl-terminal hydrolase 1 (Homo sapiens) (UniProt O94782); assay: Inhibitors of USP1/UAF1: Pilot qHTS (AID 504865);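 further: rhodamine fluorescence freed from ubiquitin-rhodamine substrate followed over time; top concentration of the series differs between compounds; on the % scale 0 is the no-effect control and ±100 the full control effect; nearly all actives have a fitted effect of over 35% in size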
Outline: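 Deubiquitinase activity followed as kinetic rhodamine fluorescence release from 150 nM Ub-Rho. 1 nM USP1/UAF1 with compound, after 15 min room-temperature preincubation, in HEPES pH 7.8 buffer containing TCEP, EDTA, BSA and Tween-20.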

[10] = molecular target: Luciferin 4-monooxygenase (Photinus pyralis) (UniProt P08659); assay: Biochemical firefly luciferase enzyme assay for NPC (AID 624030);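 further: purified P. pyralis luciferase at 10 nM with luciferin and ATP substrate; 0% = DMSO and -100% = full luciferase inhibition by PTC124 control; nearly all actives have a fitted effect of over 70% in size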
Outline: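 Purified P. pyralis luciferase at 10 nM in 50 mM Tris Acetate (final), luminescence read within 5 minutes of enzyme addition to compounds. Activity normalised to PTC124 versus DMSO; concentration-response curves classed by r2, magnitude and activity.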

[11] = qHTS profiling for inhibitors of Plasmodium falciparum proliferation (AID 504749); further: nearly all actives have a fitted effect of over 60% in size; further: potency means the concentration at half of the fitted maximal effect;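 on activity, negative = inhibition: 0% = DMSO vehicle and full inhibition = artemisinin control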; conditions: P. falciparum in erythrocytes, SYBR Green DNA, 72 h
Outline: (§1)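 SYBR Green fluorescence (ex 485 nm, em 535 nm) reports parasite DNA after 72 h compound exposure of infected red cells at 0.3% parasitemia, 2.5% hematocrit; signal normalized to 0.29 uM artemisinin and vehicle wells.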

[12] = test system: SC27B; assay: as above; conditions: P. falciparum in erythrocytes, SYBR Green DNA, 72 h; series mostly up to 12.8 µM
Outline: as §1

[13] = test system: C2A; assay: as above; conditions: P. falciparum in erythrocytes, SYBR Green DNA, 72 h; series mostly up to 12.8 µM
Outline: as §1

[14] = test system: CP217; assay: as above; conditions: P. falciparum in erythrocytes, SYBR Green DNA, 72 h; series mostly up to 12.8 µM
Outline: as §1

[15] = test system: CP238; assay: as above; conditions: P. falciparum in erythrocytes, SYBR Green DNA, 72 h; series mostly up to 12.8 µM
Outline: as §1

[16] = test system: CP250; assay: as above; conditions: P. falciparum in erythrocytes, SYBR Green DNA, 72 h; series mostly up to 12.8 µM
Outline: as §1

[17] = test system: FAB9; assay: as above; conditions: P. falciparum in erythrocytes, SYBR Green DNA, 72 h; series mostly up to 12.8 µM
Outline: as §1

[18] = test system: JCK; assay: as above; conditions: P. falciparum in erythrocytes, SYBR Green DNA, 72 h; series mostly up to 12.8 µM
Outline: as §1

[19] = test system: PC49; assay: as above; conditions: P. falciparum in erythrocytes, SYBR Green DNA, 72 h; series mostly up to 12.8 µM
Outline: as §1

[20] = NFAT Signaling Pathway (AID 444; active means well fitted curve in either direction with a large enough effect, not every such curve was filed as active;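 further: carbachol stimulus at about its EC50 of 1 µM final; on the % scale 0 is the no-effect control and ±100 the full control effect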); conditions: Jurkat NFAT-bla M1, carbachol, beta-lactamase ratio, 5 h; at 17.2 µM (top of the series) unless noted
Outline: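 Jurkat cells with NFAT-driven β-lactamase reporter and co-expressed M1 receptor, stimulated with carbachol (final 1 uM, ~EC50), compound titration, 5 h at 37 °C. CCF4 loaded 1 h at RT; 460/530 nm ratio gave %activity and AC50.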

[21] = measured here: cell count channel max response
[22] = measured here: lipid channel max response
[23] = at 12.8 µM (top of the series), parasite line A
[24] = at 12.8 µM (top of the series), parasite line B

Sequence of Glucocorticoid receptor (Homo sapiens) (P04150 whole entry, looked up, the tested form may be a part): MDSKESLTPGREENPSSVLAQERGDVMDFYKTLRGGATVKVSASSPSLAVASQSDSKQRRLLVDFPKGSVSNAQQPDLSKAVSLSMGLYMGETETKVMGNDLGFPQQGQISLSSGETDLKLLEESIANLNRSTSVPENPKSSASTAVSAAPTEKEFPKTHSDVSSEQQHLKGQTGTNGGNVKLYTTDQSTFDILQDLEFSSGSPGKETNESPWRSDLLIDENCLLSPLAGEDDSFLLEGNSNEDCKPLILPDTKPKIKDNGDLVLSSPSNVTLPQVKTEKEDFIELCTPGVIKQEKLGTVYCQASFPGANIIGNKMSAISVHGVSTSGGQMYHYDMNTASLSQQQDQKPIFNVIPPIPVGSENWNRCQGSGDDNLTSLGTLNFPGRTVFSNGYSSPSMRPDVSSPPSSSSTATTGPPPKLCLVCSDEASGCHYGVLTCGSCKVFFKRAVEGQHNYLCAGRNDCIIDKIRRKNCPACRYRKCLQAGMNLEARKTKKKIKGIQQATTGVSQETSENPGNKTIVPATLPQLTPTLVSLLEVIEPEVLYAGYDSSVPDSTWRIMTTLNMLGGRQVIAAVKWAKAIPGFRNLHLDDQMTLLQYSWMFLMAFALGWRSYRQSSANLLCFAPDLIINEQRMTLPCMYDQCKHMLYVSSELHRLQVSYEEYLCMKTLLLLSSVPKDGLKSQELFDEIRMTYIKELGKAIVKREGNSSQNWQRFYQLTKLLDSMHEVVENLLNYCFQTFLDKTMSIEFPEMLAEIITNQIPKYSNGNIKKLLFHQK
Sequence of Ubiquitin carboxyl-terminal hydrolase 1 (Homo sapiens) (O94782 whole entry, looked up): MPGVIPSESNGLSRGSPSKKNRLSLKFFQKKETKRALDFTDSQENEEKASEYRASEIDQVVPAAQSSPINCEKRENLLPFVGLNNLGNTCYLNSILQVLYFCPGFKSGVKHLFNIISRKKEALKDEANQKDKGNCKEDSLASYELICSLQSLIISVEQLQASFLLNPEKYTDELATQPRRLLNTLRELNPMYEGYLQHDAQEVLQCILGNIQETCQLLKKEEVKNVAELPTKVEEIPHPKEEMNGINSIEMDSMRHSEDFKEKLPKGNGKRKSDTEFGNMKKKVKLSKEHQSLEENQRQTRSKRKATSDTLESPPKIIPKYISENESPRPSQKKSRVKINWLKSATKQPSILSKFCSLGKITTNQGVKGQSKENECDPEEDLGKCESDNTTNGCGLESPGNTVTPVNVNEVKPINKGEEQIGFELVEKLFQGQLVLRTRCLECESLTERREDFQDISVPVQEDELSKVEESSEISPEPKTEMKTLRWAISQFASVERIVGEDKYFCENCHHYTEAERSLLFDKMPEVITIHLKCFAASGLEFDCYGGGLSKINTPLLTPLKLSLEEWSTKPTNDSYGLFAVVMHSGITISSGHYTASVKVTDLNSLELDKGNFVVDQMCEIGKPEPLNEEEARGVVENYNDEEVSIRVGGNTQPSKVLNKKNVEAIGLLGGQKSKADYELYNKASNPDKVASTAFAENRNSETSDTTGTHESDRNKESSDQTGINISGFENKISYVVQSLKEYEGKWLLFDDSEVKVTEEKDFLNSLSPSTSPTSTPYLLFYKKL
Sequence of Cytochrome P450 1A2 (Homo sapiens) (P05177 whole entry, looked up): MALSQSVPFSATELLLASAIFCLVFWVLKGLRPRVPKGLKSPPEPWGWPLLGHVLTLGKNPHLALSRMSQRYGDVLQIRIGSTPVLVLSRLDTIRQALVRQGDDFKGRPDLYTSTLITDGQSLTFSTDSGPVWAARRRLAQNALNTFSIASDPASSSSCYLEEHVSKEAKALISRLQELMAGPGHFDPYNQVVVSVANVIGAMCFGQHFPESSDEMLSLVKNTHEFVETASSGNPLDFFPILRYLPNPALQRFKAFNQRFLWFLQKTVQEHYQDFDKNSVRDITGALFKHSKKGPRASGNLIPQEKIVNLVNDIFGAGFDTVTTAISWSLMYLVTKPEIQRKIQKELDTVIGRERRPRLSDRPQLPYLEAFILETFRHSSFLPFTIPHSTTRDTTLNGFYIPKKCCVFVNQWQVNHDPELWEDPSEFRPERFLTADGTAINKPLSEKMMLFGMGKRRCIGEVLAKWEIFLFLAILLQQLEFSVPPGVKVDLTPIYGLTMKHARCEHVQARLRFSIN
Sequence of 3',5'-cyclic-AMP phosphodiesterase 4B (Homo sapiens) (Q07343 whole entry, looked up): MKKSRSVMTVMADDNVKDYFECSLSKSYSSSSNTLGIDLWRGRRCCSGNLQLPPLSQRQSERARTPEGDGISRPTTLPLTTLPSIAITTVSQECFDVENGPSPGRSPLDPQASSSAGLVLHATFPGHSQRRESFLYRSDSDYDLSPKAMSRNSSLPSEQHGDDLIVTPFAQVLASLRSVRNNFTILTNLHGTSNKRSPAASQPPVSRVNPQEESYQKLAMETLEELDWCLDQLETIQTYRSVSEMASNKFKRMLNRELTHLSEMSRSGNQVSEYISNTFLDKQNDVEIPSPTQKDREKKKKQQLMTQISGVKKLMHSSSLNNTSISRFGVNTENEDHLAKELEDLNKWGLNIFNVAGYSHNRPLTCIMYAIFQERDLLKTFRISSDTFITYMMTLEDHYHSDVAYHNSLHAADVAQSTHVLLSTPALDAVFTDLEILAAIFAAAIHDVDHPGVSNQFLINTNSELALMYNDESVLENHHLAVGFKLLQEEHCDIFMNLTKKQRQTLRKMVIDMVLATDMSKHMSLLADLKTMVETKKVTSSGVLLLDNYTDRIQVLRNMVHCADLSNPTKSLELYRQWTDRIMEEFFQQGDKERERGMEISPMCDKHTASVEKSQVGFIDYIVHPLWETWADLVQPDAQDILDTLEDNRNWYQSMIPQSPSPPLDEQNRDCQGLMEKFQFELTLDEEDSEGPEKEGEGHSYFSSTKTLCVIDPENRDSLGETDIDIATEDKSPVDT
Sequence of Luciferin 4-monooxygenase (Photinus pyralis) (P08659 whole entry, looked up): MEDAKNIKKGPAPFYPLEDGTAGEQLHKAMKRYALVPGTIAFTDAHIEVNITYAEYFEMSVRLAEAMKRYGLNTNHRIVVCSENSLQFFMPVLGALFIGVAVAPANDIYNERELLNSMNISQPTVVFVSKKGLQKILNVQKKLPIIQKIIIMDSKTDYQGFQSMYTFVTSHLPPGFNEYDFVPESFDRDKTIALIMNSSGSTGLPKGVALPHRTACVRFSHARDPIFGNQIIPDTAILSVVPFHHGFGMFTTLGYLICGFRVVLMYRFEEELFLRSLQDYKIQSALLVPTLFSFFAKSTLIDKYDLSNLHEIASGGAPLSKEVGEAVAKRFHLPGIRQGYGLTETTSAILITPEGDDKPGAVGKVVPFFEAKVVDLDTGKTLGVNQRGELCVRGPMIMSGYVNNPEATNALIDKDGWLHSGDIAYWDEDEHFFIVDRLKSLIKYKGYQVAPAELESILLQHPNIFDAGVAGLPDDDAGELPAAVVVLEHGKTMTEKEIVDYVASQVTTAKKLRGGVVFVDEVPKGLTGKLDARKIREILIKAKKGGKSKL

OC[C@@H](O)CN1CCN(c2ccccc2)CC1
-7.93%: max response [8, 22]
inactive: outcome [1] | Potency [2] | outcome [3] | Potency [4] > 20.6 µM | Potency [5] > 20.6 µM | Potency [6] | outcome [7] | activity change, negative = inhibition [8] 0.251% | Potency [9]
-9.92%: max response [8, 21]

CN(C)CCCO[C@H]1[C@@H]2OC(C)(C)O[C@@H]2O[C@@H]1[C@H](O)CO
-0.368%: max response [8, 22]
inactive: outcome [1] | Potency [2] | outcome [3] | Potency [4] > 20.6 µM | Potency [5] > 20.6 µM | Potency [6] | outcome [7] | activity change, negative = inhibition [8] 0.679% | Potency [9]
-1.4%: max response [8, 21]

Clc1ccc([C@H](Cn2ccnc2)OCc2csc3c(Cl)cccc23)c(Cl)c1
-11.9%: max response [8, 21]
active: Potency [2] 6.31 µM | Potency ([11]; parasite line B) 3.55 µM | Potency [12] 4.47 µM
inactive: outcome [1] | outcome [3] | Potency [4] > 20.6 µM | Potency [5] > 20.6 µM | Potency [6] | activity change, negative = inhibition [8] 0.1% | Potency [9] | Potency [10]
-11.7%: max response [8, 22]

O=C(NC[C@@H](O)CO)c1c(I)c(C(=O)NC[C@@H](O)CO)c(I)c(N(CCO)C(=O)CO)c1I
inactive: outcome [1] | Potency [2] | outcome [3] | Potency [4] > 20.6 µM | Potency [5] > 20.6 µM | Potency [6] | outcome [7] | activity change, negative = inhibition [8] -2.29% | Potency [10] | activity, negative = inhibition [11, 23] 7.51% | activity, negative = inhibition [11, 24] 8.28% | Potency [13] | Potency [14] | Potency [15] | Potency [16] | Potency [17] | Potency [18] | Potency [19] | Potency [12]
-0.682%: max response [8, 22]
-1.01%: max response [8, 21]

CC(=O)N(C[C@@H](O)CO)c1c(I)c(C(=O)NC[C@@H](O)CO)c(I)c(C(=O)NC[C@@H](O)CO)c1I
inactive: outcome [1] | Potency [2] | activity change, negative = inhibition [20] -8.29% | outcome [3] | Potency [6] | outcome [7] | activity change, negative = inhibition [8] -2.6%
-19.4%: max response [8, 22]
-16.6%: max response [8, 21]

C[C@@]12C=CC(=O)C=C1CC[C@@H]1[C@@H]2[C@H](O)C[C@]2(C)[C@@H]1CC[C@]2(O)C(=O)CO
2.46%: max response [8, 21]
-3.94%: max response [8, 22]
inactive: outcome [1] | Potency [2] | activity change, negative = inhibition [20] -7.95% | outcome [3] | outcome [7] | activity change, negative = inhibition [8] -5.21% | Potency [9]

C[C@@]1(O)CCOC(=O)C1
inactive: outcome [1] | Potency [2] | outcome [3] | Potency [4] > 20.6 µM | Potency [5] > 20.6 µM | Potency [6] | outcome [7] | activity change, negative = inhibition [8] -1.74% | Potency [9]
-3.45%: max response [8, 21]
-5.01%: max response [8, 22]

C#C[C@]1(O)CC[C@@H]2[C@H]3CCC4=Cc5oncc5C[C@]4(C)[C@@H]3CC[C@@]21C
-23.2%: max response [8, 21]
-23.4%: max response [8, 22]
active: Potency [2] 10 µM
inactive: outcome [1] | outcome [3] | Potency [4] > 20.6 µM | Potency [5] > 20.6 µM | Potency [6] | activity change, negative = inhibition [8] -2.17% | Potency [9]

CC(C)(CO)[C@H](O)C(=O)NCCCO
-6.65%: max response [8, 21]
inactive: outcome [1] | Potency [2] | activity change, negative = inhibition [20] 9.07% | outcome [3] | Potency [6] | outcome [7] | activity change, negative = inhibition [8] -3.05% | Potency [9]
-8.62%: max response [8, 22]

CO[C@H]1[C@@H](OC(N)=O)[C@H](O)[C@@H](Oc2ccc3c(O)c(NC(=O)c4ccc(O)c(CC=C(C)C)c4)c(=O)oc3c2C)OC1(C)C
inactive: outcome [1] | Potency [2] | outcome [3] | Potency [4] > 20.6 µM | Potency [5] > 20.6 µM | Potency [6] | outcome [7] | activity change, negative = inhibition [8] -1.82% | Potency [9] | Potency [10] | activity, negative = inhibition [11, 23] 4.79% | activity, negative = inhibition [11, 24] -4.42% | Potency [13] | Potency [14] | Potency [15] | Potency [16] | Potency [17] | Potency [18] | Potency [19] | Potency [12]
-8.07%: max response [8, 21]
-8.17%: max response [8, 22]

CC(C)CC(=O)N[C@H](C(=O)N[C@H](C(=O)N[C@@H](CC(C)C)[C@H](O)CC(=O)N[C@@H](C)C(=O)N[C@@H](CC(C)C)[C@H](O)CC(=O)O)C(C)C)C(C)C
inactive: outcome [1] | Potency [2] | activity change, negative = inhibition [20] -1.98% | outcome [3] | Potency [6] | outcome [7] | activity change, negative = inhibition [8] 1.03% | Potency [9]
20.1%: max response [8, 21]
8.75%: max response [8, 22]

C[C@@H]1C[C@H](OC(=O)c2ccccc2O)CC(C)(C)C1
inactive: outcome [1] | outcome [3] | Potency [4] > 20.6 µM | Potency [5] > 20.6 µM | outcome [7] | activity change, negative = inhibition [8] -2.75% | Potency [9]
-8.27%: max response [8, 21]
active: Potency [2] 12.6 µM
-10.7%: max response [8, 22]

CN(C)CCOC(=O)[C@@H](c1ccccc1)C1(O)CCCC1
1.92%: max response [8, 22]
inactive: outcome [1] | Potency [2] | outcome [3] | Potency [4] > 20.6 µM | Potency [5] > 20.6 µM | Potency [6] | outcome [7] | activity change, negative = inhibition [8] -1.19% | Potency [9] | Potency [10] | activity, negative = inhibition ([11]; at 28.7 µM (top of the series), parasite line A) 22.6% | activity, negative = inhibition ([11]; at 28.7 µM (top of the series), parasite line B) 8.77% | Potency [13] | Potency [14] | Potency [15] | Potency [16] | Potency [17] | Potency [18] | Potency [19] | Potency [12]
2.88%: max response [8, 21]
